# Source: the supplement of paper PMC10849652
# The full data set covers some 8,800 targets. This sample favours those with a hit. About 0.5% of all pairs of compound and target were hits.
# Compound: C=CC(=O)N1CCC[C@@H](n2nc(-c3ccc(Oc4ccccc4)cc3)c3c(N)ncnc32)C1 [ibrutinib]
# Experiment: log2 fold change, soluble protein after heating vs DMSO (PISA); higher = thermal stabilisation; K562 lysate, 10 uM; active = over 0.2 and 3.5 SD of the protein, either way, in both replicates (recomputed)
# How it was run: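 Dounce homogenisation of K562 pellets in PBS pH 7.4 with 1 mM MgCl2 produced a crude extract, used at 1 mg/mL protein. Exposure to 10 μM compound lasted 30 min, and aliquots were then heated for 3 min across 48°C-58°C, pooled and brought to 0.5% NP-40 at 4°C. The supernatant after 21,000xg for 90 min was quantified by TMTpro 16plex LC-MS/MS with channel sums equalised. Duplicate values are given as log-two fold change in thermal stability relative to solvent controls.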
# Sequence of UniProt Q96G25 (Q96G25 whole entry, looked up): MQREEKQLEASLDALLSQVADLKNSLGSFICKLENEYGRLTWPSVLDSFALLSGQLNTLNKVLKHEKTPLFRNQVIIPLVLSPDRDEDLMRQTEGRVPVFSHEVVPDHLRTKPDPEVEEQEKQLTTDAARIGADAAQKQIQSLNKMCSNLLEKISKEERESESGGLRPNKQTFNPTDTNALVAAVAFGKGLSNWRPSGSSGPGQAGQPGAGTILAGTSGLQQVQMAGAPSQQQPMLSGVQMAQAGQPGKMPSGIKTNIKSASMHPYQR
# Sequence of UniProt Q9NQ29 (Q9NQ29 whole entry, looked up): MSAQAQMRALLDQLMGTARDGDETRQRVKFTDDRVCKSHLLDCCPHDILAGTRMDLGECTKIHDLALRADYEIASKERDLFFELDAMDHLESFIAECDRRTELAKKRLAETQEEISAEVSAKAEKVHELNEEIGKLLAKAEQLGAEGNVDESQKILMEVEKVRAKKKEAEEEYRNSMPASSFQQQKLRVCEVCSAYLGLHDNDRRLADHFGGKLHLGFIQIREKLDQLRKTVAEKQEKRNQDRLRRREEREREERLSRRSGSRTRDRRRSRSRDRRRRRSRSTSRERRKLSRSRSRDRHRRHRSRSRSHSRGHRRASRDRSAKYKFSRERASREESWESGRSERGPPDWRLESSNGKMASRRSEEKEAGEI
# Sequence of UniProt Q86V48 (Q86V48 whole entry, looked up): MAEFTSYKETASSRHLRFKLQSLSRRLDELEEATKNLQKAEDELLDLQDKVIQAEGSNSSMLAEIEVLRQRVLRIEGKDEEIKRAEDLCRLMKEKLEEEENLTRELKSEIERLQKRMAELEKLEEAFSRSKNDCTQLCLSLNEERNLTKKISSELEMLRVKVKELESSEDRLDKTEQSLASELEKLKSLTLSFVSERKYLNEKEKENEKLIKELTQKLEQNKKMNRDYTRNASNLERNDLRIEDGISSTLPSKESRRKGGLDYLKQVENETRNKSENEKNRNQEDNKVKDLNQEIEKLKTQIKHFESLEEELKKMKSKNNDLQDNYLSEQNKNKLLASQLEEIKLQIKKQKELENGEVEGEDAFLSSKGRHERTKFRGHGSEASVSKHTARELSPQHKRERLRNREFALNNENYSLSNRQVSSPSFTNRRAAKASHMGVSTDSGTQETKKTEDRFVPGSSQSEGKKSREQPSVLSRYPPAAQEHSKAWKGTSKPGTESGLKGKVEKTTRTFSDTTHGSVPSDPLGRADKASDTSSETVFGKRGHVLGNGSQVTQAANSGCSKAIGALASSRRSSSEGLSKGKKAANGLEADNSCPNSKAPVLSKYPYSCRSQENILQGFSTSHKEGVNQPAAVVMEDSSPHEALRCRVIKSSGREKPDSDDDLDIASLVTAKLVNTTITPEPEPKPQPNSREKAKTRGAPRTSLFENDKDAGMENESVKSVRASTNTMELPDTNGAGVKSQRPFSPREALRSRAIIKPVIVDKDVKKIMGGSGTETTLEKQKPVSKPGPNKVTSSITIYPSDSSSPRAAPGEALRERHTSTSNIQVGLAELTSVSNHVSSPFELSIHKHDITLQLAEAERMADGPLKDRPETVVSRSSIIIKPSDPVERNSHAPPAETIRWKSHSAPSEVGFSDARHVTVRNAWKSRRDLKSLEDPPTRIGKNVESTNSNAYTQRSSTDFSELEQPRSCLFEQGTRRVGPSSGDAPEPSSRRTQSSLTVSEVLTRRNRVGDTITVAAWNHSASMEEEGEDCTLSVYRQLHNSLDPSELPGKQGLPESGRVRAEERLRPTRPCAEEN
# Sequence of UniProt Q9NS87 (Q9NS87 whole entry, looked up): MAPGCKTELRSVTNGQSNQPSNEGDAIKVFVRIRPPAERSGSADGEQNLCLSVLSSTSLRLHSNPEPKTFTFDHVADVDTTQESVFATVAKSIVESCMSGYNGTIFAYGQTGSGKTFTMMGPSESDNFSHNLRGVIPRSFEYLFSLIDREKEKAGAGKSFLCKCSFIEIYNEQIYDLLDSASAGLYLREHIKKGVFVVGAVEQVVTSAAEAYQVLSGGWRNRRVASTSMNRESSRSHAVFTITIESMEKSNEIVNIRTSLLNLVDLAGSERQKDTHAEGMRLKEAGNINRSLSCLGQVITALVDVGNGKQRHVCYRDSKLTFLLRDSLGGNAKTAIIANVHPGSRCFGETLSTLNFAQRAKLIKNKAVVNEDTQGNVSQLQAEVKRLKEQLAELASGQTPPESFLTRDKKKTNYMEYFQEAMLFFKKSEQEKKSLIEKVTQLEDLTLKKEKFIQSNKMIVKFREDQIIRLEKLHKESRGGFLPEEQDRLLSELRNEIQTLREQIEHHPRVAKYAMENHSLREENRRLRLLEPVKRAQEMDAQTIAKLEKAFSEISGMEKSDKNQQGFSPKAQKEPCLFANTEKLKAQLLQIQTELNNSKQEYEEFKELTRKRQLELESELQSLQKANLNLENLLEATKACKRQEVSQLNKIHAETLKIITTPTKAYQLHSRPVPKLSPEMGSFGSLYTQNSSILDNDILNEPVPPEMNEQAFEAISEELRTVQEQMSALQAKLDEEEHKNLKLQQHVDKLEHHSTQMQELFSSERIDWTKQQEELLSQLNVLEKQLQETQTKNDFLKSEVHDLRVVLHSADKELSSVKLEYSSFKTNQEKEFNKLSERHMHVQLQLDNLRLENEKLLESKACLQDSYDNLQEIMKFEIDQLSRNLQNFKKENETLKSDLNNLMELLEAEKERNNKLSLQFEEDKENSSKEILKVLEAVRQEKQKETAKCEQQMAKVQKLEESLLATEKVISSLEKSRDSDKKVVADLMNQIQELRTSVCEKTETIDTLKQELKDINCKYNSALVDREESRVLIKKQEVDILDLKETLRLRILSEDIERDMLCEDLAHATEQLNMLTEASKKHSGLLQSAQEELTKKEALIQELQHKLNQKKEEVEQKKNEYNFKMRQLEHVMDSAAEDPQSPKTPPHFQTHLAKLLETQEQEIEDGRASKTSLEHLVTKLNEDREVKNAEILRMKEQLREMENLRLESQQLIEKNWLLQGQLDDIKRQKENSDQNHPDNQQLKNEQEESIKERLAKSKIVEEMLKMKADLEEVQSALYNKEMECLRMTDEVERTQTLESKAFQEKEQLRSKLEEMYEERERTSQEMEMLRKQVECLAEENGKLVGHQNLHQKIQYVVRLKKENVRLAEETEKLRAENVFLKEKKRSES
# Sequence of UniProt P27361 (P27361 whole entry, looked up): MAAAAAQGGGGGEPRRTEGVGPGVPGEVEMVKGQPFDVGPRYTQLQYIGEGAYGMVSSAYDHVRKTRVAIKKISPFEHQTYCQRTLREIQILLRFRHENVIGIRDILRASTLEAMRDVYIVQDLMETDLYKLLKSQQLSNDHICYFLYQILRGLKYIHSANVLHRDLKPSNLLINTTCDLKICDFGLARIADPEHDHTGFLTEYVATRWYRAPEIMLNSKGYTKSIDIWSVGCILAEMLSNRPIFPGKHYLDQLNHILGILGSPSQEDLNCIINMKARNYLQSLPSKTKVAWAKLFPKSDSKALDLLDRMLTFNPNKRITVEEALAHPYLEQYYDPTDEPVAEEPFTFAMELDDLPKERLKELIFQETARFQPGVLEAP
# Sequence of UniProt O95239 (O95239 whole entry, looked up): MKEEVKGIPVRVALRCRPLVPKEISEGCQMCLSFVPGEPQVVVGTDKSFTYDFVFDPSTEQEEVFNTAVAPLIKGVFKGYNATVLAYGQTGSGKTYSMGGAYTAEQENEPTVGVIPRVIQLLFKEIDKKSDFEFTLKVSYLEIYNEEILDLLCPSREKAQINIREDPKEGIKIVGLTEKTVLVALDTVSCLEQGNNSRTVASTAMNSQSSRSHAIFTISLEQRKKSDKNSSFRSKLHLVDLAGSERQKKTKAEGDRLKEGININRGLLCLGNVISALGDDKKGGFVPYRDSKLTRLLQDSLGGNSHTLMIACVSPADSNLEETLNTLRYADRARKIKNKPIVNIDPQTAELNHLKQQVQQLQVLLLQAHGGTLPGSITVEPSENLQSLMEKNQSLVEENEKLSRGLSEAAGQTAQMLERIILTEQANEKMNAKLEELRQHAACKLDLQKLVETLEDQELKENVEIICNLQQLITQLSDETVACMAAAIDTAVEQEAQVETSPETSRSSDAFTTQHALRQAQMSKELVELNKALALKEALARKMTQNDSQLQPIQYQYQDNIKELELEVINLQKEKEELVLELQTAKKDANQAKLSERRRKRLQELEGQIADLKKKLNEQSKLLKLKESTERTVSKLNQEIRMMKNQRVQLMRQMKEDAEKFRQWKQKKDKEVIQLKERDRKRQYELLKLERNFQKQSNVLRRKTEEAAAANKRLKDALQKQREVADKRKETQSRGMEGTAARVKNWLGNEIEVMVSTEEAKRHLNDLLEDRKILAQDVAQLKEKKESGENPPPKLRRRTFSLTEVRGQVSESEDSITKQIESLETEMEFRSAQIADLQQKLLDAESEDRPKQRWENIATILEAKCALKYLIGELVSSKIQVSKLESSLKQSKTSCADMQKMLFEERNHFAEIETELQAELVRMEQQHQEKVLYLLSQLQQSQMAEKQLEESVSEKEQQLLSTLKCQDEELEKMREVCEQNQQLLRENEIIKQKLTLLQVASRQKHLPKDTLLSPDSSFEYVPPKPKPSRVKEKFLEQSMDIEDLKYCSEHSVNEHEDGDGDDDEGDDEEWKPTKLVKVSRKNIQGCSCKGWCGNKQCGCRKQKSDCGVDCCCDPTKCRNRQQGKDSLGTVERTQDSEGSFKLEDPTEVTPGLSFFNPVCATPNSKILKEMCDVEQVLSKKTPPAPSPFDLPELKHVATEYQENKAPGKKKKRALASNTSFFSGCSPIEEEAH
# Sequence of UniProt Q9NZL9 (Q9NZL9 whole entry, looked up): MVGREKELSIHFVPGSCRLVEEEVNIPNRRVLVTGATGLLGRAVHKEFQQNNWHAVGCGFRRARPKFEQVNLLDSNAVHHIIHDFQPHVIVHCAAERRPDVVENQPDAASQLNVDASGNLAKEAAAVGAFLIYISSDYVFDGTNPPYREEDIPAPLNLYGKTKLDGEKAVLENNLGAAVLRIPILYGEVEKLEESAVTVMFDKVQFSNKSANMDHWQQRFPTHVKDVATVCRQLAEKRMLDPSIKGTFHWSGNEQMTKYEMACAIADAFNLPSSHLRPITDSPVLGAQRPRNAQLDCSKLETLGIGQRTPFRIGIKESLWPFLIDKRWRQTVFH
row,Target,log2 fold change
1,MED16 (UniProt Q9Y2X0),-0.113 (inactive)
2,LAP3 (UniProt P28838),0.043 (inactive)
3,LUZP1 (UniProt Q86V48),0.002 (inactive)
4,KSR1 (UniProt Q8IVT5),0.021 (inactive)
5,LTN1 isoform 3 (UniProt O94822),-0.036 (inactive)
6,MAP2K3 isoform 3 (UniProt P46734),-0.041 (inactive)
7,MRPL46 (UniProt Q9H2W6),-0.101 (inactive)
8,MCU (UniProt Q8NE86),-0.05 (inactive)
9,KIF14 (UniProt Q15058),0.086 (inactive)
10,KIF15 (UniProt Q9NS87),-0.017 (inactive)
11,MAP3K4 (UniProt Q9Y6R4),0.046 (inactive)
12,LIMS1 isoform 3 (UniProt P48059),0.003 (inactive)
13,KIF11 (UniProt P52732),0.005 (inactive)
14,KIFC1 (UniProt Q9BW19),0.021 (inactive)
15,MAT2B (UniProt Q9NZL9),0 (inactive)
16,MFF isoform 2 (UniProt Q9GZY8),0.007 (inactive)
17,KPNA2 (UniProt P52292),-0.044 (inactive)
18,MED8 isoform 2 (UniProt Q96G25),0.109 (inactive)
19,MAPK8 isoform 3 (UniProt P45983),0.038 (inactive)
20,MGST3 (UniProt O14880),0.06 (inactive)

row,Target,log2 fold change
1,KIF4A (UniProt O95239),0.011 (inactive)
2,MPP1 (UniProt Q00013),0.035 (inactive)
3,MAP4 (UniProt E7EVA0),0.001 (inactive)
4,LARS2 (UniProt Q15031),0.009 (inactive)
5,LIMK2 isoform 3 (UniProt P53671),0.129 (inactive)
6,KPNA4 (UniProt O00629),-0.037 (inactive)
7,MAP7D3 (UniProt Q8IWC1),-0.073 (inactive)
8,METTL7A (UniProt Q9H8H3),0.113 (inactive)
9,LYN (UniProt P07948),1.15 (active)
10,LUC7L (UniProt Q9NQ29),0.007 (inactive)
11,LYSMD3 (UniProt Q7Z3D4),0.098 (inactive)
12,KRR1 (UniProt Q13601),0.037 (inactive)
13,METTL2A (UniProt Q96IZ6),-0.006 (inactive)
14,MARK3 (UniProt P27448),0.03 (inactive)
15,MLH1 (UniProt P40692),0.01 (inactive)
16,KLC2 (UniProt Q9H0B6),0.021 (inactive)
17,MCCC1 (UniProt Q96RQ3),0.034 (inactive)
18,MAPK3 (UniProt P27361),0.001 (inactive)
19,MITD1 (UniProt Q8WV92),0.007 (inactive)
